# D2 ag-1: D2 dopamine receptor (human) agonism; P14416; HEK293 T-REx D2 cells, calcium flux agonist mode; activation, % at 2 µM; hit rate 0.53% among 340,000; AID 485358;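 active means activation over 3 SD above normal in the single-dose calcium agonist read, cut at about 30% in these data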; further: 0% is about no effect
#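 Agonism scored from kinetic calcium signal (1 read/sec, 180 s) following compound pin transfer, after a 10 s baseline. Cells: HEK293 Trex line expressing inducible D2 receptor coupled to calcium, dye-loaded after overnight culture at 30 C.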
# D2 antagonist: antagonists of human D2 dopamine receptor | AID 485344 | HEK293 TREx D2 cells, calcium flux, dopamine EC80 | P14416 | hit rate 2% among 340,000 | inhibition, % at 10 µM; in the data active means inhibition above about 30%; inactive means below that, where a call was filed; further: 0% is about no effect
#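 Antagonism is scored as inhibition of an EC80 dopamine-evoked calcium signal in a force-coupled, tetracycline-inducible HEK293 T-REx D2 line, with compound present 180 s before agonist.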
# D2 PAM-1: D2 dopamine receptor (human) potentiation; P14416; AID 485347; potentiation, % at 10 µM; HEK293 T-REx D2, calcium flux, EC20 dopamine potentiation; hit rate 0.34% among 340,000;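 active means potentiation over 3 SD above the plate norm, cut at about 30% in these data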; further: 0% is about no effect
#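 Primary screen. Calcium kinetics in induced HEK293 T-REx D2 cells: compound pre-addition 180 s, EC20 dopamine, 180 s more.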
# D2 ag-2: agonists of human D2 dopamine receptor (beta-arrestin); P14416; DiscoveRx PathHunter D2 beta-arrestin, luminescence, 90 min; 100% = 57 uM dopamine signal; activation, % (test concentration not listed); hit rate 0.084% among 360,000; in the data active means activation above about 40%; inconclusive means between about 15% and that limit
#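 DiscoveRx PathHunter D2 beta-arrestin cells (2,100/well) attached overnight, then compound-stimulated 90 min at 37 C in HBSS/10 mM HEPES/0.1% Tween-20 buffer; beta-galactosidase complementation read by luminescence after 1 h at ambient temperature. Dopamine 57 uM final (EC100) as control.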
# D2 PAM-2: positive allosteric modulators of human D2 dopamine receptor; potentiation, % (no concentration beside the values); P14416; hit rate 0.23% among 360,000; DiscoveRx D2 beta-arrestin cells, luminescence, 90 min; 100% = 57 uM dopamine signal; in the data active means potentiation above about 50%; inconclusive means mostly about 30% to 49%
#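 D2 cells co-treated with compound plus 50 nM dopamine (EC20) for 90 min at 37 deg C to detect potentiation. Beta-arrestin recruitment was read as enzyme-fragment luminescence after 1 h at ambient temperature. Full response was set by 57 uM dopamine.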
# D3 arrestin ag: D3 receptor agonism confirmed, beta-arrestin readout | shares compounds with D2 ag-1 | DiscoveRx D3 beta-arrestin cells, luminescence, 90 min | Potency, µM (series often up to 76.9 µM), for the others: at the highest dose activation, actives largely listed as activators | hit rate 4% among 2,300 | AID 720506;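 further: potency means the concentration at half of the fitted maximal effect; 100% = dopamine control response; nearly all actives have a fitted effect of over 70% in size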
# Target sequence (P35462 whole entry, looked up): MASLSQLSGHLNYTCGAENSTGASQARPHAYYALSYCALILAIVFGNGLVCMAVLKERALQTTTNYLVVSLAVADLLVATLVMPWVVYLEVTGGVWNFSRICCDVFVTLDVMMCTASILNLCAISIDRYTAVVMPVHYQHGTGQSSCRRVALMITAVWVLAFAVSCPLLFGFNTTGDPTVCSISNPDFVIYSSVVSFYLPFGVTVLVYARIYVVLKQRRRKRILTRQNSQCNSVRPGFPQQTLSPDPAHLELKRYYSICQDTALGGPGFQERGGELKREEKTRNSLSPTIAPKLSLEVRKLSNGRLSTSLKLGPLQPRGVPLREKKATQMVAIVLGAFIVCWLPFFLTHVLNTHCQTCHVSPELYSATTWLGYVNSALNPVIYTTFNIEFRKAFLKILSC
# D2 ag-3: D2 receptor agonism, beta-arrestin counterscreen. shares compounds with D2 ag-1. DiscoveRx PathHunter D2 beta-arrestin, luminescence, 90 min; response scale: percent relative to full dopamine signal. Potency, µM (top dose mostly 76.9 µM), for the others: at the top dose activation, hits mostly activators. hit rate 5.9% among 2,300; further: potency means the concentration at half of the fitted maximal effect; % of control where 0% means no effect; nearly all actives have a fitted effect of over 70% in size
# The depositor's hits bear a star; ? = inconclusive; . = no result given. Sampled rows, rich in hits. Any-hit rate of the full collection: about 2.4%. Unless noted, the call rests on the fitted dose curve; in most records, active means well fitted activation curve with a large enough effect; inconclusive means small, poorly fitted or top-dose-only effect; inactive means flat fitted curve, though single readings scatter.
SMILES,D2 ag-1,D2 antagonist,D2 PAM-1,D2 ag-2,D2 PAM-2,D3 arrestin ag,D2 ag-3
Cc1cccc(NC(=S)NC(C)CCc2ccccc2)c1 (stereo unspecified),0,-14,-21,-3,-4,.,.
CCOC(=O)Cc1csc(NC(=O)CN2CCN(c3ccccc3)CC2)n1,5,15,9,6,6,10%,26%
Nc1cccc(O)c1,0,6,13,4,1,-2%,-3%
OCCN1CCN(CCOc2cccc(Cl)c2)CC1,33*,76*,-23,3,-29,?,4%
Cc1cc(Cl)ccc1NC(=S)N(CCCN1CCOCC1)Cc1cccs1,2,-8,2,-5,-24,.,.
COCCCNC(=O)c1ccc(Cn2c(=O)c3ccccc3n(Cc3c(C)cc(C)cc3C)c2=O)cc1,0,.,8,.,.,.,.
Cc1ccccc1-c1cc(C(=O)NCC2CC2)nn1CC1CC(c2cccc([N+](=O)[O-])c2)=NO1 (stereo unspecified),-1,-1,-5,0,-3,-1%,-1%
Cc1ccccc1C(=O)NCC(=O)NNC(=O)CCN1CCN(c2ccccc2)CC1,82*,72*,-19,14,-22,?,?
COc1ccc(Br)cc1CNC(=O)c1cnc2sc(N3CCC(C)CC3)nn2c1=O,-1,.,5,.,.,.,.
Cc1cn2c(=O)c(C(=O)N3CCN(c4ccccc4)CC3)cnc2s1,0,-12,6,-3,-23,-8%,-2%
O=C1C2CCCN2C(=O)N1CCCN1CCN(c2cccc(Cl)c2)CC1 (stereo unspecified),26,31*,-29,2,-24,-13%,0%
Oc1c(CN2CCN(c3ccccn3)CC2)cc(Cl)c2cccnc12,83*,89*,-31,-16,-63,-21%,?
CC(C)(C)C1CCC(OCC(O)CN2CCN(c3ccccn3)CC2)CC1 (stereo unspecified),62*,63*,-32,?,20,0.63µM*,20µM*
O=C(Nc1ccc(C(=O)NCCCN2CCN(c3ccc(F)cc3)CC2)cc1)C1=CSCCO1,69*,69*,-25,11,-52,-14%,25%
Cc1ccc(C)c(NC(=O)C(=O)NCCc2csc(-c3cccc(F)c3)n2)c1,0,.,2,.,.,.,.
O=C(N/C(=C\c1ccc(Br)cc1)C(=O)N1CCOCC1)c1ccc(Br)o1,1,3,.,-6,-12,.,.
CCc1cc2c(cc3c(=O)n(CC(=O)N4CCN(c5cccc(C)c5C)CC4)nc(CC)n32)s1,0,.,0,.,.,.,.
Cc1ccc(CN(C)C(=O)COC(=O)CSc2cc(C)c3ccccc3n2)cc1,0,-24,-4,-5,2,-3%,0%
Fc1ccc(F)c(CN2CCN(c3ncccn3)CC2)c1,64*,79*,-22,78*,64*,?,3.2µM*
COc1ccc(/C=C2\CCCC(C(=O)C(F)(F)F)=C2O)cc1,0,20,17,-2,-11,.,.
CCN(CC)CCCn1c(=S)[nH]c2ncccc2c1=O,50*,48*,-16,4,8,-6%,6%
CCOc1ccc(N/C(N)=N/c2nc(C)cc(C)n2)cc1,.,.,.,2,30,2%,?
CCOC(=O)N1CCN(C/C(C)=C/c2ccccc2)CC1,63*,63*,-29,?,22,11%,?
COC(=O)c1c(-c2ccccc2OC)sc2ccccc12,0,-8,-3,-1,-5,-5%,-2%
O=C(c1ccco1)N1CCN(CC2CC3C=CC2C3)CC1 (stereo unspecified),24,84*,.,42*,?,?,?
SMILES,D2 ag-1,D2 antagonist,D2 PAM-1,D2 ag-2,D2 PAM-2,D3 arrestin ag,D2 ag-3
O=C(Nc1ccccc1)Nc1cccc(NC(=O)Nc2ccccc2)c1F,0,-29,0,1,0,.,.
O=C(c1ccccc1)N1N=C(C(F)(F)F)CC1(O)c1ccc(F)cc1 (stereo unspecified),0,-27,8,-3,-4,-12%,-1%
FC(F)(F)c1ccc(Cl)c(NC2=NCCCCC2)c1,53*,11,-19,-6,-10,-1%,13%
CCOc1ccc(C(c2c(O)cc(C)n(Cc3ccco3)c2=O)N2CCN(C)CC2)cc1 (stereo unspecified),0,.,-8,.,.,.,.
O=C(c1ccccc1)N1CCN(CC#Cc2ccccc2)CC1,.,.,-9,3,-7,?,6%
CCC(CC)C(=O)N1CCc2cc(OC)c(OC)cc2C1COc1ccc(C(=O)OC)cc1 (stereo unspecified),1,.,4,.,.,.,.
CC1(C)CC(=O)c2sc(NC(=O)c3cccs3)nc2C1,52*,-7,-17,9,3,?,15%
CCCN1CCc2c(sc(NC(=O)c3ccc(S(=O)(=O)N4CCN(C(=O)OCC)CC4)cc3)c2C(N)=O)C1,47*,-22,-13,-3,-9,-9%,-4%
O=C(CN1CCN(c2ccccn2)CC1)Nc1cccc(S(=O)(=O)N2CCOCC2)c1,42*,7,-15,4,14,23%,?
O=C1NC(=S)SC1=Cc1cccs1,.,.,.,-7,-11,.,.
OCC[C@H]1C[C@@H](O)[C@H](O)[C@@]2(Cc3ccccc3CO2)O1,0,0,9,-3,-7,-5%,-4%
CCOC(=O)c1cc(OC(=O)c2ccc(C)cc2)n(-c2ccccc2)n1,.,.,-8,.,.,.,.
CC1CCN(C(=O)CSc2c(C(C)C)cnc3c2c(=O)n(C)c(=O)n3C)CC1,0,.,-4,.,.,.,.
COc1ccc(CCNC(=O)Cn2c(=O)cc(C(F)(F)F)c3c(C)nn(C)c32)cc1OC,.,.,-13,.,.,.,.
CCN(C(=O)c1ccc(Br)o1)C1CCS(=O)(=O)C1 (stereo unspecified),-1,-6,20,12,-7,.,.
CCN(CC(=O)NCc1ccc(F)cc1)C(=O)/C=C/c1ccc(OC)cc1,1,-9,2,2,-2,.,.
O=C(CCN1CCN(c2ccccc2)CC1)Nc1ccccc1F,71*,71*,-16,?,-18,?,25%
CC(C)(O)C#Cc1ccc(CN2CCN(C3CCCCC3)C(CCO)C2)s1 (stereo unspecified),42*,-7,-10,-1,-12,-15%,2%
CNc1nc(CC(C)=O)ns1,0,-6,21,-1,-9,.,.
CCCn1c2ccccc2c2cnn(CC(=O)NCCCN(Cc3ccccc3)C(C)C)c(=O)c21,-1,.,7,.,.,.,.
Cc1ccc(NC(=O)c2ccc(NCCCN3CCC(C)CC3)c([N+](=O)[O-])c2)cc1F,29,5,-17,-2,-12,-17%,10%
Cc1ccc2onc(CC(=O)N3CCN(c4cc(Cl)ccc4C)CC3)c2c1,0,.,-1,.,.,.,.

# Screening results deposited in PubChem by National Center for Advancing Translational Sciences (NCATS).
